Of roughly 7,900 targets only a part is listed; those with a hit were picked by preference. About 0.6% of all pairs of compound and target were hits.
Experiments:
Assay in all cases: log2 fold change, soluble protein after heating vs DMSO (PISA); higher = thermal stabilisation; K562 cells, 10 uM, 30 min; active = over 0.2 and 3.5 SD of the protein, either way, in both replicates (recomputed)
[1] = compound: CS(=O)(=O)c1ccc(-c2cnc(N)c(C(=O)Nc3ccccc3)n2)cc1
Method in brief: (§1)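 Soluble protein was quantified by TMTpro 16plex LC-MS/MS after channel sums were equalised. It was obtained as the supernatant after 21,000xg for 90 min from pooled aliquots of K562 cells (2×10^6 cells/mL, 10 μM compound, 30 min) heated for 3 min across 48°C-58°C and extracted in PBS with 0.5% NP-40 at 4°C. Thermal stability values are relative to control samples and come from duplicates. They are given as log2 fold changes.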

crizotinib = compound: C[C@@H](Oc1cc(-c2cnn(C3CCNCC3)c2)cnc1N)c1c(Cl)ccc(F)c1Cl [crizotinib]
Method in brief: as §1

[2] = compound: C[C@@H]1COCCN1C2=NC(=NC(=C2)C3(CC3)S(=O)(=O)C)C4=C5C=CNC5=CC=C4
Method in brief: as §1

[3] = compound: C[C@H](C1=CC=C(C=C1)C(=O)NC2=C3C=CNC3=NC=C2)N
Method in brief: as §1

duvelisib = compound: C[C@H](Nc1ncnc2nc[nH]c12)c1cc2cccc(Cl)c2c(=O)n1-c1ccccc1 [duvelisib]
Method in brief: as §1

gandotinib = compound: Cc1cc(Nc2cc(CN3CCOCC3)c3nc(C)c(Cc4ccc(Cl)cc4F)n3n2)n[nH]1 [gandotinib]
Method in brief: as §1

tozasertib = compound: Cc1cc(Nc2cc(N3CCN(C)CC3)nc(Sc3ccc(NC(=O)C4CC4)cc3)n2)n[nH]1 [tozasertib]
Method in brief: as §1

[4] = compound: Cc1cc(SCc2sc(-c3ccc(C(F)(F)F)cc3)nc2C)ccc1OCC(=O)O
Method in brief: as §1

doramapimod = compound: Cc1ccc(-n2nc(C(C)(C)C)cc2NC(=O)Nc2ccc(OCCN3CCOCC3)c3ccccc23)cc1 [doramapimod]
Method in brief: as §1

ispinesib = compound: Cc1ccc(C(=O)N(CCCN)[C@@H](c2nc3cc(Cl)ccc3c(=O)n2Cc2ccccc2)C(C)C)cc1 [ispinesib]
Method in brief: as §1

bafetinib = compound: Cc1ccc(NC(=O)c2ccc(CN3CC[C@H](N(C)C)C3)c(C(F)(F)F)c2)cc1Nc1nccc(-c2cncnc2)n1 [bafetinib]
Method in brief: as §1

[5] = compound: Cc1cccc(CC(=O)N2CCc3c2ccc(-c2cn(C)c4ncnc(N)c24)c3F)n1
Method in brief: as §1

nilotinib = compound: Cc1cn(-c2cc(NC(=O)c3ccc(C)c(Nc4nccc(-c5cccnc5)n4)c3)cc(C(F)(F)F)c2)cn1 [nilotinib]
Method in brief: as §1

[6] = compound: Cc1nc(Nc2n[nH]c3c2CN(C(=O)N[C@H](CN(C)C)c2ccccc2)C3(C)C)c2sccc2n1
Method in brief: as §1

dasatinib = compound: Cc1nc(Nc2ncc(C(=O)Nc3c(C)cccc3Cl)s2)cc(N2CCN(CCO)CC2)n1 [dasatinib]
Method in brief: as §1

[7] = compound: Cc1ncc(-c2ccnc(Nc3ccc(S(C)(=O)=O)cc3)n2)n1C(C)C
Method in brief: as §1

[8] = compound: Cn1cc(-c2ccc3c(c2)CCN3C(=O)Cc2cccc(C(F)(F)F)c2)c2c(N)ncnc21
Method in brief: as §1

[9] = compound: Cn1cc(-c2ccc3nnc(C(F)(F)c4ccc5ncccc5c4)n3n2)cn1
Method in brief: as §1

tipifarnib = compound: Cn1cncc1[C@@](N)(c1ccc(Cl)cc1)c1ccc2c(c1)c(-c1cccc(Cl)c1)cc(=O)n2C [tipifarnib]
Method in brief: as §1

mubritinib = compound: FC(F)(F)c1ccc(/C=C/c2nc(COc3ccc(CCCCn4ccnn4)cc3)co2)cc1 [mubritinib]
Method in brief: as §1

Measured: log2 fold change

WASHC2A (UniProt Q641Q2)
inactive: [1] 0.025 | [2] -0.033 | [3] 0.137 | duvelisib -0.061 | gandotinib 0.012 | tozasertib 0.062 | [4] -0.047 | doramapimod 0.062 | ispinesib -0.229 | bafetinib -0.078 | [5] -0.025 | nilotinib 0.002 | [6] -0.039 | dasatinib 0.022 | [7] -0.012 | [8] -0.088 | [9] 0.035 | tipifarnib 0.052 | mubritinib 0.004
active: crizotinib -0.28

TMEM177 (UniProt Q53S58)
Chain of UniProt Q53S58 (Q53S58 whole entry, looked up): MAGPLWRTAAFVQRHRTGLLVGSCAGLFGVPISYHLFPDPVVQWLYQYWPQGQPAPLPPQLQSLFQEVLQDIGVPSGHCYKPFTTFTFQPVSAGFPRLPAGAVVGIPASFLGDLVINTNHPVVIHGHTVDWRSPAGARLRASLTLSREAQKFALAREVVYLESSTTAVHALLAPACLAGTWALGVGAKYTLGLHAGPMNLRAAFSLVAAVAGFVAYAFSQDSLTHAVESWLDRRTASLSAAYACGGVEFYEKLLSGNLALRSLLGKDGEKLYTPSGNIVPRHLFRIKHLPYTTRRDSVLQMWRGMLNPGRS
inactive: [1] 0.005 | crizotinib 0.033 | [2] 0.065 | [3] 0.011 | duvelisib 0.039 | gandotinib 0.025 | tozasertib 0.087 | [4] 0.053 | doramapimod -0.062 | bafetinib -0.123 | [5] 0.054 | nilotinib -0.001 | [6] -0.005 | dasatinib -0.045 | [7] 0.023 | [8] -0.019 | [9] 0.016 | tipifarnib 0.004 | mubritinib 0.026
active: ispinesib -0.304

UTP3 (UniProt Q9NQZ2)
Chain of UniProt Q9NQZ2 (Q9NQZ2 whole entry, looked up): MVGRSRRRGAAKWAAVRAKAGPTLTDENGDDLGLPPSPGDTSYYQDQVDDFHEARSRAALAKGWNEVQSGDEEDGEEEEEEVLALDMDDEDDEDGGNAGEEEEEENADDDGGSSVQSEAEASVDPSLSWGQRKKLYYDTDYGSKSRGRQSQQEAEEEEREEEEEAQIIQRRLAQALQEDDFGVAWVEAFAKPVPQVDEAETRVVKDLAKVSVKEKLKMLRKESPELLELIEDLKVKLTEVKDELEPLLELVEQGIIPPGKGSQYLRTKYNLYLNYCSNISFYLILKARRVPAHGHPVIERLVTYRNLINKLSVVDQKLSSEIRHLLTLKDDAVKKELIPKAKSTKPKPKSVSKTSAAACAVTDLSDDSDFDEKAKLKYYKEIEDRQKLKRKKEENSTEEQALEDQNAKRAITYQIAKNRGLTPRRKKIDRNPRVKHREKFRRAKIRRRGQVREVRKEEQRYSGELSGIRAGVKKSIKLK
inactive: [1] 0.015 | crizotinib 0.061 | [2] -0.494 | [3] 0.363 | duvelisib -0.133 | gandotinib 0.17 | tozasertib 0.017 | [4] -0.04 | doramapimod 0.099 | ispinesib -0.144 | [5] -0.048 | dasatinib 0.168 | [8] -0.208 | [9] -0.132 | tipifarnib 0.212 | mubritinib -0.228
active: bafetinib 0.689

WDR46, A0A0G2JJL1
inactive: [1] -0.119 | crizotinib 0.086 | [2] -0.581 | duvelisib -0.157 | tozasertib 0.198 | [4] -0.125 | doramapimod 0.236 | bafetinib 0.339 | nilotinib -0.094 | [6] 0.202 | dasatinib 0.381 | [7] 0.105 | tipifarnib 0.171 | mubritinib -0.051

UBA52 (UniProt P62987)
active: [2] -0.909
inactive: [1] -0.065 | crizotinib -0.02 | [3] 0.364 | gandotinib 0.44 | tozasertib 0.053 | doramapimod 0.118 | ispinesib -0.165 | bafetinib 0.285 | [5] -0.001 | [8] -0.343 | [9] -0.16 | tipifarnib 0.247 | mubritinib -0.115

XPO1 (UniProt O14980)
inactive: [1] -0.016 | crizotinib -0.138 | [2] 0.089 | [3] 0.006 | duvelisib -0.024 | gandotinib -0.223 | tozasertib 0.027 | [4] 0.094 | doramapimod -0.034 | ispinesib -0.081 | bafetinib -0.003 | [5] 0.042 | nilotinib -0.114 | [6] -0.037 | dasatinib -0.154 | [7] 0.001 | [8] 0.005 | [9] -0.008 | tipifarnib -0.159 | mubritinib 0.042

TMEM9B (UniProt Q9NQ34)
Chain of UniProt Q9NQ34 (Q9NQ34 whole entry, looked up): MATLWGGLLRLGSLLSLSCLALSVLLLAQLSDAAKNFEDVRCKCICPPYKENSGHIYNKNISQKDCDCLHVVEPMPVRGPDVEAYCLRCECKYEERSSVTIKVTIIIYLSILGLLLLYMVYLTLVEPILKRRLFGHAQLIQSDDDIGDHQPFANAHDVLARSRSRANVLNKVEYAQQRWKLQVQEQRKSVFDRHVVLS
inactive: [1] -0.035 | crizotinib -0.011 | [2] 0.105 | [3] 0.061 | gandotinib -0.116 | tozasertib -0.03 | doramapimod 0.023 | ispinesib -0.211 | bafetinib -0.039 | [5] 0.036 | nilotinib 0.005 | [6] 0.009 | [7] -0.015 | [8] 0.051 | [9] 0.164 | tipifarnib -0.108 | mubritinib 0.009

TTC38 (UniProt Q5R3I4)
active: doramapimod 0.73
inactive: [1] -0.055 | crizotinib -0.085 | [2] -0.085 | [3] -0.073 | duvelisib -0.027 | gandotinib -0.031 | tozasertib 0 | [4] 0.063 | ispinesib 0.06 | bafetinib -0.012 | [5] 0.021 | nilotinib 0.038 | [6] 0.034 | dasatinib 0.024 | [7] -0.04 | [8] 0.071 | [9] -0.021 | tipifarnib 0.05 | mubritinib 0.322

UBR2 (UniProt Q8IWV8)
Chain of UniProt Q8IWV8 (Q8IWV8 whole entry, looked up): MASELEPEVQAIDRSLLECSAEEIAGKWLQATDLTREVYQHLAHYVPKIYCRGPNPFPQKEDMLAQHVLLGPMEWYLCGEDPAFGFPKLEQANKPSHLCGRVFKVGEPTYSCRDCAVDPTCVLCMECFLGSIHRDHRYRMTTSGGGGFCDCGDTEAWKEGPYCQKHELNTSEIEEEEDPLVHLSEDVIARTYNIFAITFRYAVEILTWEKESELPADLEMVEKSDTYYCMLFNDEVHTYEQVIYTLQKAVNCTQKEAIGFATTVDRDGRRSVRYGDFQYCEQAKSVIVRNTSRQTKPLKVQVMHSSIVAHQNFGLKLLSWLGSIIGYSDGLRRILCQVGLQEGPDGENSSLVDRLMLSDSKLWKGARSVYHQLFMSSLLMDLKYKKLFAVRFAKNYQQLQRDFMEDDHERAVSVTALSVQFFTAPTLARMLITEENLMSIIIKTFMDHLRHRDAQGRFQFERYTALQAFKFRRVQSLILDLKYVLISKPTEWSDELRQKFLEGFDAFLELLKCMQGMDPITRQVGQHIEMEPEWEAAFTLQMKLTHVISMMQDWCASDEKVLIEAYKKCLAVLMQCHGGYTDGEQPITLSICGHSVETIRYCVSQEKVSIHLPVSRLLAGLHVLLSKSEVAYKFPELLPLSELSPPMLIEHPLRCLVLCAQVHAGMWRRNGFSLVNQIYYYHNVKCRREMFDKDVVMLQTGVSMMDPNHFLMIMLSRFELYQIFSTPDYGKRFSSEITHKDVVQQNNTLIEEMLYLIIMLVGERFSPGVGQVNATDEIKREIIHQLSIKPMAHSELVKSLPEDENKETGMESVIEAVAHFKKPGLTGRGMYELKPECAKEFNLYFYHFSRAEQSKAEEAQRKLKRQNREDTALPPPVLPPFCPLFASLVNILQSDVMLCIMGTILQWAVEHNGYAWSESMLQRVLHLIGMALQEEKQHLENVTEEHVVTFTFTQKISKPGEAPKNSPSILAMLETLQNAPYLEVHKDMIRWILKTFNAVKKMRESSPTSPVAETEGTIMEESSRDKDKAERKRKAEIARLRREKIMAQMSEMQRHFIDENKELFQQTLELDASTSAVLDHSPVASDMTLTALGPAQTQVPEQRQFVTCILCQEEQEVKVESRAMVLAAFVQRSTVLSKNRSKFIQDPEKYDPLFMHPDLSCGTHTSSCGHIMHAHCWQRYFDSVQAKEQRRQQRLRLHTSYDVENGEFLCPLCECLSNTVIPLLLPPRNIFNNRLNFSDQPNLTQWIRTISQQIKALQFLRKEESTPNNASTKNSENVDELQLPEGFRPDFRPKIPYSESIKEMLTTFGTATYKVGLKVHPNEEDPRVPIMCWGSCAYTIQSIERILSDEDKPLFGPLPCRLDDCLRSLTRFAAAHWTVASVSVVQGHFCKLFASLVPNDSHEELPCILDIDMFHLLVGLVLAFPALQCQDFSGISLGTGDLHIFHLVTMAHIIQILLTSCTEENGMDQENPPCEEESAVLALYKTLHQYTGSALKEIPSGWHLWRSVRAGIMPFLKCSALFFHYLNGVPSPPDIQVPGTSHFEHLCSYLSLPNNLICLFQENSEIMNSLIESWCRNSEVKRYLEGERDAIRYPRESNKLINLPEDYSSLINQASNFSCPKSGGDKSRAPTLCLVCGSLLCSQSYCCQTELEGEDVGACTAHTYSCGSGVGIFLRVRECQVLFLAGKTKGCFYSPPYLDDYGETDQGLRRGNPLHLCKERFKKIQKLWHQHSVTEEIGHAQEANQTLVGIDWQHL
inactive: [1] 0 | crizotinib -0.027 | [2] -0.063 | [3] 0.166 | duvelisib 0.008 | gandotinib 0 | tozasertib -0.03 | [4] 0.135 | doramapimod 0.073 | ispinesib -0.141 | bafetinib 0.021 | [5] 0.072 | nilotinib 0.02 | [6] 0.01 | dasatinib -0.107 | [7] -0.069 | [8] -0.023 | [9] 0.058 | tipifarnib -0.095 | mubritinib 0.011

TMEM8A (UniProt Q9HCN3)
inactive: [1] 0.425 | [3] 0.049 | duvelisib 0.394 | gandotinib 0.014 | tozasertib -0.026 | [4] -0.095 | ispinesib -0.065 | bafetinib -0.054 | [5] 0.096 | nilotinib -0.033 | [6] 0.071 | dasatinib -0.409 | [7] 0.019 | [8] -0.046 | [9] 0 | tipifarnib 0.047 | mubritinib -0.001

UBE2D1 (UniProt P51668)
Chain of UniProt P51668 (P51668 whole entry, looked up): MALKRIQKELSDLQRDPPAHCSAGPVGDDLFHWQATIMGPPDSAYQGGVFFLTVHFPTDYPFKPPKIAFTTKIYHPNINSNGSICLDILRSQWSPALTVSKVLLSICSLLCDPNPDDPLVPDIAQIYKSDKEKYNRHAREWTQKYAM
inactive: [1] 0.062 | [3] -0.004 | duvelisib 0.054 | gandotinib 0.047 | tozasertib -0.048 | [4] 0.102 | ispinesib 0.056 | bafetinib -0.065 | nilotinib -0.002 | [6] 0.046 | dasatinib -0.083 | [7] -0.074 | [8] 0.036 | [9] -0.075 | tipifarnib -0.089 | mubritinib 0.085
active: [5] -0.345

WDR4 isoform 3 (UniProt P57081)
inactive: [1] 0.074 | [2] 0.125 | gandotinib -0.247 | bafetinib 0.125 | [5] 0.057

USP48 (UniProt Q86UV5)
inactive: [1] 0.015 | bafetinib 0.045 | nilotinib -0.294 | [6] -0.495 | [7] -0.016 | mubritinib 0.117

UTP20 (UniProt O75691)
inactive: [2] -0.379 | tozasertib 0.021 | tipifarnib 0.089

XAB2 (UniProt Q9HCS7)
inactive: [2] -0.223 | duvelisib -0.146 | [4] 0.013 | doramapimod -0.035 | ispinesib -0.223 | dasatinib -0.092 | [9] 0.125 | mubritinib -0.151
active: crizotinib -0.69

TRPT1 isoform 4 (UniProt Q86TN4)
inactive: [1] -0.176 | crizotinib -0.011 | doramapimod 0.013 | ispinesib -0.105 | [9] -0.011 | mubritinib 0.041

TXNRD1 isoform 7 (UniProt Q16881)
Chain of UniProt Q16881 (Q16881 whole entry, looked up): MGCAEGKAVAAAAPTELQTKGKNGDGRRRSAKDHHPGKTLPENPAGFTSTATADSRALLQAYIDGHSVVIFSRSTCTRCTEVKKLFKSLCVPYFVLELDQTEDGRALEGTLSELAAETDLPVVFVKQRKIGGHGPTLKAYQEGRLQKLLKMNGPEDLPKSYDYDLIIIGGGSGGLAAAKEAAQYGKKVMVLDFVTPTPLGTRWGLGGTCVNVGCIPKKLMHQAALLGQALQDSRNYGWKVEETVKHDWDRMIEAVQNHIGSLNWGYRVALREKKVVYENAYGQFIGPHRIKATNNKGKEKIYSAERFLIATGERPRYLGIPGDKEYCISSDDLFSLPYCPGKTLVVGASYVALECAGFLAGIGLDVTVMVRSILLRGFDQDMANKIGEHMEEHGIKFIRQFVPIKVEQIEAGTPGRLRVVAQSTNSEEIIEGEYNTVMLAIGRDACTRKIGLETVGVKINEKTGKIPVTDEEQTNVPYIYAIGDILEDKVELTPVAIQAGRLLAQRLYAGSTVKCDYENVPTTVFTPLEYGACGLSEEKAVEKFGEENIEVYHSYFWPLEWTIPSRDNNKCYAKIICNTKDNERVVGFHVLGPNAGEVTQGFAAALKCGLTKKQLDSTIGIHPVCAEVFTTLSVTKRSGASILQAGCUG
inactive: [1] 0.075 | [2] -0.026 | duvelisib -0.049 | gandotinib 0.125 | [4] -0.015 | bafetinib -0.124 | [5] 0.001 | dasatinib -0.052 | tipifarnib -0.051

UNC119B (UniProt A6NIH7)
Chain of UniProt A6NIH7 (A6NIH7 whole entry, looked up): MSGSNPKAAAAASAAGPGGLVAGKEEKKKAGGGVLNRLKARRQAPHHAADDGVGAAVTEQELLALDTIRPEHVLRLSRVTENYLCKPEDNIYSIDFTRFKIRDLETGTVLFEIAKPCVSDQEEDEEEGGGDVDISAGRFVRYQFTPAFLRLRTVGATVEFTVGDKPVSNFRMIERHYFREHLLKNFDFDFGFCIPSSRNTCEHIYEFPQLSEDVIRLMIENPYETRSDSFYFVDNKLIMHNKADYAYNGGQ
active: ispinesib 0.527
inactive: [1] 0.026 | crizotinib -0.08 | [3] 0.039 | duvelisib 0.178 | gandotinib 0.034 | tozasertib -0.019 | [4] -0.064 | doramapimod 0.263 | bafetinib 0.424 | [5] -0.006 | nilotinib 0.16 | [6] -0.077 | dasatinib 0.069 | [7] 0.173 | [8] 0.428 | [9] -0.089 | tipifarnib -0.143 | mubritinib 0.14

UBE2J2 isoform 3 (UniProt Q8N2K1)
Chain of UniProt Q8N2K1 (Q8N2K1 whole entry, looked up): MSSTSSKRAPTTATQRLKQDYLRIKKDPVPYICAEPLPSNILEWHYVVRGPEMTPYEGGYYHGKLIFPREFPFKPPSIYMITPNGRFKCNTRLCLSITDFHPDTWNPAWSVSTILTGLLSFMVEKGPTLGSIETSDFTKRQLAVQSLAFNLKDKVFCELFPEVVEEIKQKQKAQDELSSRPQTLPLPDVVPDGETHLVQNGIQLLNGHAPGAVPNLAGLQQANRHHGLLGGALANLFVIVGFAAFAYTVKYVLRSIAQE
inactive: [1] 0.252 | [2] -0.076 | [3] -0.365 | duvelisib 0.101 | gandotinib 0.028 | tozasertib -0.094 | [4] -0.01 | bafetinib 0.037 | [5] -0.12 | dasatinib -0.154 | [8] 0.013 | tipifarnib 0.041

TVP23C (UniProt Q96ET8)
Chain of UniProt Q96ET8 (Q96ET8 whole entry, looked up): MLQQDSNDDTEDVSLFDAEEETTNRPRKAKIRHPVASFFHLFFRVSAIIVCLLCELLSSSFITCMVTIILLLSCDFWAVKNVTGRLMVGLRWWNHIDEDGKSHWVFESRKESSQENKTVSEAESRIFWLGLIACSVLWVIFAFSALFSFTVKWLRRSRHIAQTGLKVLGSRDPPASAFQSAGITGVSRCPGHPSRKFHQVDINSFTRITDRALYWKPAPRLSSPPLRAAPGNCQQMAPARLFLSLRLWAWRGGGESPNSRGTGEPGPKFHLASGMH
inactive: [3] 0.03 | duvelisib -0.065 | gandotinib -0.016 | tozasertib -0.028 | [4] -0.092 | [5] 0.033 | dasatinib 0.056 | [8] -0.116 | tipifarnib 0.041 | mubritinib 0.04

XIAP (UniProt P98170)
Chain of UniProt P98170 (P98170 whole entry, looked up): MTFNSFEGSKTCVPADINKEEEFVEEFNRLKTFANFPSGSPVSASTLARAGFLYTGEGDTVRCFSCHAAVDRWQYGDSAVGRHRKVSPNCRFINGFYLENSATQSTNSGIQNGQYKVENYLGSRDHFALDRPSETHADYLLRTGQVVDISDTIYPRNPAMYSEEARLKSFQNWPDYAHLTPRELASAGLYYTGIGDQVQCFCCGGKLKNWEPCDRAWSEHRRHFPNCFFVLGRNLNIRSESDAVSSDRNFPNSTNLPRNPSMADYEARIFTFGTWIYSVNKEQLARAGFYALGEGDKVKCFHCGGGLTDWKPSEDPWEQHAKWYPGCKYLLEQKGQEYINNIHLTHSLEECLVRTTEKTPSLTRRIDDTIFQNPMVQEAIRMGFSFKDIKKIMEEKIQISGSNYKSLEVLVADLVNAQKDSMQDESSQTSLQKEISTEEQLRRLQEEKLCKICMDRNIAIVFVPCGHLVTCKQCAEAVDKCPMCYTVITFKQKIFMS
inactive: [1] 0.125 | [2] 0.092 | [3] -0.09 | duvelisib 0.068 | gandotinib 0.061 | tozasertib -0.01 | [4] -0.036 | bafetinib -0.111 | [5] -0.046 | nilotinib 0.366 | [6] 0.061 | dasatinib -0.027 | [7] -0.288 | [8] 0.029 | tipifarnib -0.078 | mubritinib 0.095

WARS1 (UniProt G3V3P2)
inactive: [1] -0.07 | bafetinib -0.076

TSPAN13 (UniProt O95857)
inactive: [1] -0.055 | [2] 0.4 | [3] -0.17 | duvelisib 0.045 | gandotinib -0.05 | tozasertib -0.06 | [4] -0.124 | ispinesib -0.03 | bafetinib -0.101 | [5] 0.014 | nilotinib 0.056 | [6] -0.035 | dasatinib -0.163 | [7] -0.095 | [8] -0.038 | [9] 0.095 | tipifarnib -0.008 | mubritinib 0.226

Reference: the supplement of paper PMC10849652
